A selection: hits, their analogues and other compounds. The true share with any hit is near 11%.
hNpr1 antagonist: antagonists of human natriuretic peptide receptor Npr1; Potency, µM (series often up to 46.3 µM), inactives show at the highest dose activity change, negative = inhibition, hits mostly inhibitors; HEK293 hNpr1 GloSensor cGMP, ANP-stimulated luminescence; actives 1.6% (n = 76,000); calls by dose curve; note: nearly all actives have a fitted effect of over 60% in size
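HEK293 cells stably expressing human Npr1 and cGMP GloSensor pGS-40F, loaded 2 h with 2% GloSensor reagent, given compound 30 min at room temperature. Luminescence read before and 20 min after 0.1 nM hNppA.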
3T3 cytotox: NIH 3T3 cell cytotoxicity. NIH 3T3 viability, CellTiter-Glo ATP luminescence, 48-72 h. Potency, µM (series often up to 96.7 µM), for inactives: at the highest dose activity change, negative = cytotoxicity, usual class: inhibitors. actives 4.3% (n = 94,000); note: nearly all actives have a fitted effect of over 55% in size
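ATP-dependent luminescence (CellTiter-Glo) served as the viability signal for NIH 3T3 cells treated with compound for 48 or 72 hr at 37 °C.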
HEK293 tox: kills HEK 293 cells; HEK 293 viability, ATP luminescence (CellTiter-Glo), 48-72 h; Potency, µM (doses to about 115 µM), inactives show at the highest dose activity change, negative = cytotoxicity, most hits filed as inhibitors; actives 6.6% (n = 94,000); AID 1345083; note: nearly all actives have a fitted effect of over 60% in size
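Cells seeded first (HEK 293, 250 cells/well), then compound added by pintool. Incubation ran 48 or 72 hr at 37 degree Celsius. CellTiter-Glo was added and luminescence imaged after 10 min at room temperature.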
Luciferase inh: Photinus pyralis luciferase inhibition. P08659. Potency, µM (series often up to 115 µM), most hits filed as inhibitors. actives 2.5% (n = 76,000). purified P. pyralis luciferase, luminescence, biochemical; note: nearly all actives have a fitted effect of over 65% in size
Target sequence (P08659 whole entry, looked up): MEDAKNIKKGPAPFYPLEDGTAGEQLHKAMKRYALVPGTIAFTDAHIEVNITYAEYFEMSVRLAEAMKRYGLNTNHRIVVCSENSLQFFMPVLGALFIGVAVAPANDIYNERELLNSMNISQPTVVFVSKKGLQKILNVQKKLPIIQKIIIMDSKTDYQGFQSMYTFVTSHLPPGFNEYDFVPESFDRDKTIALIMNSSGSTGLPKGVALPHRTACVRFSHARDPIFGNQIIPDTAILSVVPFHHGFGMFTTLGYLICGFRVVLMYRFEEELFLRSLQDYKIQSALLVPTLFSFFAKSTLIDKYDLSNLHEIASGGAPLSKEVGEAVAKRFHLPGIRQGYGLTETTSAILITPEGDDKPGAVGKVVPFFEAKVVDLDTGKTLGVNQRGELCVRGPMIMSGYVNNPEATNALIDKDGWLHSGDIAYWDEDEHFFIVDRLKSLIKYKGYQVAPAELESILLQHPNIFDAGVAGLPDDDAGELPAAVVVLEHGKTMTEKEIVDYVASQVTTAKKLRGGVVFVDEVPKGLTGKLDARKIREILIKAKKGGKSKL
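Purified 10nM P. pyralis luciferase with 10uM D-luciferin and 10uM ATP in 50mM Tris acetate pH 7.5, 10mM Mg acetate, 0.01% Tween-20, 0.05% BSA. qHTS titration; luminescence read by CCD imager.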
* = called active by the depositor; i = inactive; ? = inconclusive; · = no result given; ! = a repeat was not active; [ ] = dose if it differs, or a comment. Unless noted, calls come from the whole dose curve; as a rule, active = well fitted curve in the direction sought with a large enough effect; inconclusive = small, poorly fitted or top-dose-only effect, or another doubt; inactive = no such curve, though single readings can be large; an effect the other way counts as inactive or inconclusive. % is set by controls: 0 for no effect and ±100 for the full control effect; potency is the fitted concentration of half-maximal effect.

SMILES	hNpr1 antagonist	3T3 cytotox	HEK293 tox	Luciferase inh
O=C(Cc1cccc(Cl)c1)NCCNC(=O)c1ccc(-c2cccc(C(F)(F)F)c2)cc1	·	-29%	?	·
Cc1nn(-c2ccccc2)c2c1C(C1CC1)N(C1CN([S+](=O)([O-])c3cccs3)C1)C2=O (centres undefined)	·	i	-2%	·
COc1ccccc1-c1ccc(C(=O)N2CCC(NC(=O)c3ccc(F)cc3)CC2)cc1	·	-6%	-12%	·
O=C(Nc1ccc(F)cc1)c1ccn2nccc2c1	-9%[70.6 µM]	-26%[138 µM]	?	50µM*
CC(C)c1ccc([S+](=O)([O-])N2CC(CNC(=O)c3cnn(C)c3)C3(CN(c4ccccc4)C3)C2)cc1 (centres undefined)	-12%	?	?	i
O=C(NC1CC1)C1CCCN(Cc2cccc(-c3ccc(F)cc3F)c2)C1 (centres undefined)	·	?	40µM*	·
CC#CCn1cc2c3c(cccc31)[C@H](CC(C)C)N[C@H](C(=O)NCCN1CCOCC1)C2	-10%[70.6 µM]	100µM*	?	i
CC1(c2cccnc2)N(Cc2ccccc2)C(=O)OC12CCN(C(=O)Cc1ccc3c(c1)OCO3)CC2 (centres undefined)	-1%	?	-19%	i
COc1cccc(CN2CCCn3nc(C)c(-c4ccccc4[S+](C)(=O)[O-])c32)c1	-15%[70.6 µM]	?	?	i
COCCCn1c(C)cnc1C1CCN(Cc2ccc(F)cc2F)C1 (centres undefined)	2%	-27%	-26%	i
Cc1ccc(C2Cn3nnc(C(=O)N4CCC(C(=O)NCc5ccccc5)CC4)c3CO2)cc1 (centres undefined)	3%	-8%	3%	40µM*
Cc1ccsc1CN1CC(Oc2ccc(-c3noc(C4CCOCC4)n3)cc2)C1	·	40µM*	20µM*	·
Cn1cc(C(=O)N2CCC(N(Cc3ccccc3)C3CCOCC3)CC2)cn1	-1%	-11%	9%	i
O=C(NCC(F)(F)F)C1CCCCN1Cc1ccc(-c2ccsc2)cc1 (centres undefined)	·	-30%	?	·
Cc1cnc(CCNC(=O)C2(c3ccccc3)CC2)n1C1CCCCCC1	-4%	?	40µM*	i
CN(C)CCNC(=O)C1CCc2sc(C(=O)N3CCOCC3)cc2C1 (centres undefined)	-2%	4%	0%	i
Cn1cc(-c2cccc(CO)c2)c2nc(COc3ccc(Cl)cc3)cn2c1=O	-22%[70.6 µM]	?	63µM*	?
Nc1cccn2nc(-c3ccccc3)nc12	-15%	?	-18%	16µM*
CN1CCN(C(=O)c2ccc(-c3ccc(N4CCSCC4)nc3)cc2)CC1	-29%	?	?	35µM*
CC(CCc1ccccc1)NC(=O)CN1C(=O)NC(c2ccc(Cl)cc2)C2=C1COC2=O (centres undefined)	-4%	?	40µM*	i
COc1ccc(Nc2ccnc(N3CCC(C(=O)NC4CCCC4)CC3)n2)cc1	·	35µM*	?	·
CC(C)NC(=O)N1CCCC1C(=O)N1CCC(N2CCCC2=O)CC1 (centres undefined)	·	-26%	0%	·
COCCOC(=O)C1=C(C)N=C2SC=C(CC(=O)N3CCCCC3C)N2C1c1ccccc1 (centres undefined)	-9%	-16%	35µM*	i
C[S+](=O)([O-])Nc1cccc(-c2nc(N3CCOCC3)cc3c2CN(CC2CC2)C3=O)c1	-2%	?	-22%	i
O=C(NCC1CCNC1)C1CCN(c2nc(-c3ccccc3)nc3c2CCC3)CC1 (centres undefined)	1%	79µM*	?	i
SMILES	hNpr1 antagonist	3T3 cytotox	HEK293 tox	Luciferase inh
Cc1nc(N2CCC(C(=O)NCc3ccc4c(c3)OCO4)CC2)cc(C(F)(F)F)n1	?	?	?	89µM*
O=C1CC2(CCN(Cc3cccs3)CC2)Oc2cc(Cl)ccc21	0%	?	?	16µM*!
COc1ccc(NC(=O)N2Cc3[nH]cnc3C[C@H]2c2nc(-c3ccc(C)cc3)no2)cc1	?	?	?	63µM*
COc1cc(C)ccc1OCC(=O)c1ccc2c(c1)N(CC(=O)N1CCCC1)C(=O)CO2	-9%	-24%	?	i
CC(C)C[C@@H]1N[C@H](C(=O)NC(C)C)Cc2cn(Cc3nccn3C)c3cccc1c23	-13%[70.6 µM]	79µM*	?	i
O=C(Nc1ccc(Cl)cc1)N1CCC(C(=O)N2CCC(c3nc4ncccc4[nH]3)CC2)C1 (centres undefined)	·	?	3%	·
COc1ccc(F)cc1-c1ccc(CN2CCC(NC(=O)c3ccc(Cl)nc3)C2)cc1 (centres undefined)	·	32µM*	32µM*	·
O=C(NCCC1=CCCCC1)c1cc2n(n1)CC(c1ccc(Cl)cc1)OC2 (centres undefined)	?	?	45µM*	i
COCCNC(=O)C1(F)CCN(C(=O)c2ccnn2C)CC1	·	4%	-6%	·
O=C(Nc1cccc2ccccc12)O[C@@H]1CO[C@H]2[C@@H]1OC[C@@H]2NC(=S)Nc1ccc(Cl)cc1	-5%	?	40µM*	i
O=S(=O)(c1ccc(-n2cccn2)cc1)N1CCCC2(CCNC2)C1 (centres undefined)	4%	-17%	?	i
Cc1ccc(C)c(S(=O)(=O)N2CCCC(Cn3c(C4CC4)nc4cccnc43)C2)c1 (centres undefined)	-14%	?	40µM*	i
Cc1ccc(NC(=O)N2CCCC(Cn3c(C4CC4)nc4cccnc43)C2)cc1 (centres undefined)	5%	?	-12%	i
CC(C(=O)N1CC(n2cc(C(=O)NCC3CC3)nn2)C1)c1ccccc1 (centres undefined)	·	i	4%	·
COc1ccc2nc(C[C@@H]3C[C@@H](C(C)C)[C@H](CNC(=O)CCC(=O)O)C=C3C)[nH]c2c1	-1%[70.6 µM]	2%[174 µM]	i	i
COc1cc(NC(=S)N[C@H]2CO[C@H]3[C@@H]2OC[C@H]3OC(=O)Nc2ccccc2)cc(OC)c1	-13%	-18%	-12%	i
CC(C)N1C(=O)C2(CCCCC2)C1C(=O)NCCCN1CCCc2ccccc21 (centres undefined)	4%	?	79µM*	i

Assay outcomes (PubChem)
